Assay results reported in PubChem BioAssay AID1347426 (Functional Genomics Laboratory (NCATS/FGL), 2020).
Hit rate of the full screen: of about 31,000 sequences, about 1,400 (4.5%) were called active. Shown is part of a subset that was picked to be rich in actives. A number with no mark means an inactive call.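 Rule for the calls: active = median seed-adjusted z-score above 1 or below -1; inactive = the rest.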

experiment: Novel Modifiers of Survival Motor Neuron (SMN) Protein: Gene Identification via Genome-wide siRNA Screen; settings: HEK293T SMN2-luciferase reporter, siRNA knockdown, 72 h; actives lie on both sides;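 note: luminescence tracks full-length SMN protein made from the SMN2 reporter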
Procedure, shortened: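 HEK293T cells stably expressing an SMN2 splicing/cDNA-luciferase reporter were reverse-transfected with a druggable-genome siRNA library and read by luminescence at 72 hours; hits defined by MAD score above 1.0 or below -1.0.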

Sequence	median seed-adjusted z-score
CUGCAGUUCUUAAUACGAATT against PSMD1	-1.61 (active)
UCUGCUAUUUGGUCCUGAATT against TOMM34	-0.503
AGGGAGCAAAUGAACCUGATT against VIP	1.52 (active)
CUUUCGGUUUGAAGAAUAATT against ZC3H15	0.191
GAAUCUUGCCCGUCUAUAATT against RSC1A1	0.438
GGACGACUUCUUUAAGUCATT against PGD	-1.55 (active)
GCAAUUUGCUGUUGCCGAATT against RHBDD1	0.00277
CUCUCUCUCGGAAUCUGAATT against POLR2L	-1.19 (active)
GGAGCGGUUCAGAUCAAUATT against RAB39	-0.408
CCAUAUUAAUGUCCAUGAUTT against PCDHB7	0.365
CAGGAUCUGUUCAACCAAATT against VWA2	0.584
GUGUCUCCAUAGUACGAGATT against ELP3	0.321
CCAAGAACCCGGAGAAGUATT against EXOC7	-0.231
GGAAAUUAGCUGCAGCUGATT against PPP1R2	0.208
CAUUUAUGACAAUCGGAUATT against OGT	0.411
GGAAAACUGCGGCUGCAAATT against AP1S1	-1.04 (active)
CAGUGCUACUUGGAAUGUUTT against RHOJ	-0.304
GAGCCUGACUCAGUCUUUATT against AQP9	-0.192
AAACUUGCCUGAGUACAAATT against KCNH3	-0.509
CAGAGAACCUUCAAGUUAATT against ZNF239	-0.191
GGAUCCUAUUGAGAGGCUATT against HS2ST1	0.421
GAUCCAUAGUACACGAAUATT against ADAM7	-0.0638

Sequence	median seed-adjusted z-score
GAAUAUCUAGGUACAUGGATT against ADCY10	-0.573
CCGACACGCUCUACAAUAATT against BRUNOL6	-0.542
GAAUUUUGAUGGACAAGUUTT against RAG2	0.138
GAACUAUCAGAGCAGUUUUTT against LONP2	1.52 (active)
GGAUGUUUUCCGGUUCAUATT against LOC4951	0.0691
CCUUCAAGGUCAACGUGUATT against KCNH3	-0.509
GGGCAAUGAUAGAAAGAAUTT against STK35	0.519
CUCAUGAACUUGCACAACATT against WNT7A	0.0931
CAAGAGAUAUCAUCGAUUATT against ZRANB3	0.0516
GCAUGGUACUCUAUAGUCUTT against FAT4	-0.363
GCCUUUGACCUGUCAGUGUTT against ASMT	-0.322
CCAUAUUCCUCAUGCAUGUTT against FCRL5	-0.138
GAGUCACAGUUGAAGAUCUTT against GOT2	0.205
GGAGGUUCAGAAGCACCUATT against PACSIN2	0.73
GGACAUCGCUAAACAGUUATT against TBC1D1	-0.359
GCAUUUGUUUGGGUUGCGATT against MTF2	0
UCACCACCGUGUCUAAGAATT against MPO	-0.223
GCGCAGACGUGAUUGUCAATT against DAO	-0.00887
CAACGGCAACGGAGAGGAUTT against SLC24A6	-0.792
GAAAGUGCUCGGUGCCUUUTT against HBB	-0.151
CCCAGUUUCUAGUCUGCUATT against SHKBP1	0.345
GACUGUAUCCAAACGAAUUTT against SLITRK2	-0.246

Sequence	median seed-adjusted z-score
GCCUGGUUAUAUAACCGGATT against EP300	-0.2
GGGUACCGAGGAUCGCUUUTT against LAMA5	0.229
GGGUUUUGCUGACAGCUCATT against ZNF48	-0.116
GGAUGUCCAGAGGCACUAATT against POLA2	-0.114
CUACCGCAUCAGUAACAGATT against DDX21	-0.251
GAAUUGCUCCUAAUGUCAATT against MYB	0.307
CUGCAGCUUUUAUCACAAATT against SLC25A33	-0.0252
GGAGGAUCUUGUACCCAGATT against PNKP	-0.0563
GGUCUACUUCUACUACAAUTT against UTY	-0.538
GUACAGCUCUUAUCGUUCATT against PPRC1	0
CAAAAUACAGAGUUUCUUUTT against RILP	0.503
CGCUCCUUGUCAAAAGAAATT against KCNS3	0.103
CCGGAGAAGUUCAACAGCATT against DGKA	-1.36 (active)
GCUUUAUGUGGGCUCAUUATT against RBM39	-1.82 (active)
GCAUUGCCGAGAUCCAUGATT against PIK3R2	0.421
GGAUCGAUAUCAAGAUAUUTT against AVEN	0.184
GACUUGCCCUUACUGCAAATT against RNF175	0.127
GCACUGUCACUAAGCAGAATT against CHEK2	0.585
CAGUAUCUAUUCACAAUGATT against TRNT1	0.142
GGGCAUCGCUAAACCCAAATT against LIF	0.273
GCAGAUAUCUGAUAGCCCUTT against PPA2	-0.497
GGACAAGAACGGAAUUUCATT against SCLY	0.00396

Sequence	median seed-adjusted z-score
GGUCUACCGGAUUAUCACATT against BRD2	-0.242
CAGGCGCCUGAAGUACAUATT against SLC35A2	1.06 (active)
CAGGCAUCAUAUUUUGAAATT against NUDT3	0.674
UUACCAUCGUGAAGAGAAATT against CLEC5A	-1.07 (active)
CAUUCAGCUUGUCACGUCATT against THOC4	-1.54 (active)
AGUGAACUCCGGUCCUGCATT against RAB11FIP3	0.0361
CCAAACGAUUUAUACCUAATT against IPMK	-0.00138
GCAGCUACAGGUCAUCUCATT against DGAT2	0.195
CCGGGAAAUUGAUUAUGCATT against SIN3B	0.509
GAAUGAGGCAUAUCAAGCATT against TUBD1	-0.00491
GGACCAGACAACGAACUGATT against RNF135	0.581
UGGAAUCUGUGGUAAAGAATT against HGS	1.16 (active)
GUACCCUGGAGGAAAGCGATT against GNRH2	1.13 (active)
GGAUGACAUGUCUAGCAUUTT against NXF1	-4.46 (active)
GCGACCAACUGAUUGUCGATT against PTPRZ1	1.73 (active)
CCGCGCAGUUCAUCUCAAATT against SNX15	-0.152
GCUGUGAUCUCAUGGAUCATT against KLHL3	-0.237
ACAGCAUUGUCAUUAGACATT against UBR5	0.114
CAACAGCGAUUUGAUGGAATT against ERO1L	-0.251
AGAUGAGCCUAUACAGCGATT against TRIM9	-0.437
GCAAAACCCUGGAAGGAUATT against KCTD11	0.374
CAAAGACAAGGUCCCAUUUTT against IFI35	0.105

Sequence	median seed-adjusted z-score
CUGCCGAACUUUUAAACAATT against MCHR2	-0.658
CCGCCUUUCAAGAACGUAATT against IARS	-0.198
CAGCGAUGCUACGACAAUATT against PHF17	1.01 (active)
GCAGGAUGAUCUCAAGUAUTT against MOBKL2B	-0.613
AGAUAAGAAUCGCAUGACATT against ARHGAP9	0
GGAUGUUUUCGAAACGCAUTT against BRDT	-0.357
CAGCAGAACGUGUACGAGATT against ZBTB7A	-0.344
GUUCUUGUCUAAGACAUGATT against ZNF799	-1.02 (active)
CAAGGUCUCCUGUGCUGAATT against MYOG	-0.0972
GCGCGUUGGUACAAUGGAATT against GOT1	0.0103
AGCUGGAGGUCAACAAGUATT against TIMP3	-1.05 (active)
CCUCCUCGAUGCCUACAAATT against DIO2	-0.549
GUUUAUUUCGUACACUAAATT against KTI12	0.0814
CAGACACCUUCAUACCUUATT against BHMT	0
GGGUACAACUCUUUGAAGATT against MNAT1	-0.335
GAGUUAUACGAUCCAUGUATT against TXNL4A	-0.42
ACCUGAUGGUGGGCGCAAATT against MYBPC3	0.304
CCCUCUCACUUGAAGAUCATT against HYAL1	-0.163
GGAUGAUAUUCUAUCCUUUTT against IPO13	0.612
CAUUAGCAGUUGUCCCGUUTT against P2RY10	-0.432
